# In PubChem BioAssay AID504332 (National Center for Advancing Translational Sciences (NCATS), 2011):
# Out of some 350,000 compounds screened, about 31,000 (8.9%) were called active. Not shown: some 15% with an inconclusive outcome. The list comes from a sample in which actives are over-represented; it also holds similar structures and randomly drawn compounds. Values without a mark were called inactive. Calls follow the shape of the dose curve; as a rule, active = well fitted inhibition curve with a large enough effect; inconclusive = small, poorly fitted or top-dose-only effect; inactive = no such curve, though single readings can be large or run the other way.
# Target: Histone-lysine N-methyltransferase EHMT2 (Homo sapiens) (UniProt Q96KQ7)
# Sequence (Q96KQ7 913-1193 limits assumed): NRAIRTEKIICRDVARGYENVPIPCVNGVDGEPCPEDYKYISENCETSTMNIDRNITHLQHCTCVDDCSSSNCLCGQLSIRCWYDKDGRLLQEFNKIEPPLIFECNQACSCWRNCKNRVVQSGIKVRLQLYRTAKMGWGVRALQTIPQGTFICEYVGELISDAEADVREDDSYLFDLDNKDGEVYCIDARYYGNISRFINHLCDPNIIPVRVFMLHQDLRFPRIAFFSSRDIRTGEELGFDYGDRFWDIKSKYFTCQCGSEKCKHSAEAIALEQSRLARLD
# Assay: qHTS Assay for Inhibitors of Histone Lysine Methyltransferase G9a; also: nearly all actives have a fitted effect of over 75% in size
# Details: G9a H3K9 monomethylation, AlphaScreen, 2 h; series mostly up to 59 µM; activity, negative = inhibition: at the top concentration
# In short: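 Enzyme 20 nM + cpd, 15 min RT; add b-H3K9 pep 500 nM / SAM 20 uM; 2 h RT; anti-H3K9me1 Ab 0.5 ug/mL + SA donor / anti-rabbit acceptor beads 20 ug/mL each, 10 min; AlphaScreen read.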
# % is scaled to controls: 0 for no effect and ±100 for the full control effect; potency is read from the fitted curve at half-maximal effect.
Compound,"activity, negative = inhibition",Potency
Cc1ccc2nc(COc3cccc(NC(=O)c4ccccc4Cl)c3)cc(=O)n2c1,10.2%,–
COc1ccccc1CCC(=O)OCC(=O)N1CCN(S(=O)(=O)c2ccc(C)cc2C)CC1,3.44% [at 102 µM],–
O=C(Nc1cc(Cl)ccc1N1CCOCC1)c1ccc(N2CCCC2=O)cc1,-16.7% [at 102 µM],–
COc1ccc(NC(=O)CSc2nc3ccccc3n2CC(=O)N2CCCCC2C)cc1 (stereo not drawn),16.3%,–
COc1ccc(C2=NC3(CCCCC3)N(CC(=O)Nc3ccc(C(C)C)cc3)C2=O)cc1,1.04%,–
O=C(O)COc1nsnc1N1CCOCC1,20.7% [at 102 µM],–
CC(=O)c1c(C)[nH]c(C(=O)COc2ccc3c(C)cc(=O)oc3c2)c1C,-2.97% [at 12.7 µM],–
O=C(O)c1ccccc1CSc1nc2ccccc2s1,–,10 µM (active)
O=C(Nc1ccc(N2CCCC2=O)cc1)c1cncc(Br)c1,-12.6% [at 102 µM],–
c1coc(-c2nc3nc4ccccc4n3nc2-c2ccco2)c1,–,10 µM (active)
Cc1nnc(NCc2ccccc2)c2c1nnn2Cc1ccc(F)cc1,1.55%,–
O=C(CCc1nc2sc3c(c2c(=O)[nH]1)CCCC3)NCC(=O)Nc1ccccc1Br,-4.82% [at 12.7 µM],–
Cc1cc2c(cc1C)N(C(=O)CN1C(=O)c3ccccc3C1=O)C(C)(C)c1ssc(=S)c1-2,–,28.2 µM (active)
Cc1cccc(N2C(=O)SC(N(CC(=O)O)c3cccc(C)c3)C2=O)c1 (stereo not drawn),-87.4% [at 102 µM],–
O=C(CN1C(=O)COc2ccc(S(=O)(=O)N3CCCCCC3)cc21)N1CCN(c2cccc(C(F)(F)F)c2)CC1,-31.2%,–
Fc1ccccc1Oc1ncnc2c1oc1ccccc12,31%,–
CN(C)S(=O)(=O)c1cc(C(=O)Nc2ccn(C)n2)c(Cl)cc1Cl,19.1% [at 12.7 µM],–
C[C@H](NC(=O)c1[nH]cnc1C(=O)Nc1nccs1)c1ccccc1,8.27% [at 0.501 µM],–
CCOC(=O)c1c(N)n(-c2cccc(C)c2C)c2nc3ccccc3nc12,2.49%,–
O=C(CCNS(=O)(=O)c1ccccc1)NCCSc1ccc(Br)cc1,9.11%,–
C[C@H](NC(=O)[C@@H]1Cc2ccccc2CN1C(=O)OC(C)(C)C)C(=O)NC1CCCC1,19.8% [at 102 µM],–
CCOC(=O)c1ccccc1NC(=O)CCc1c(C)nc2c(c1C)c(=O)n(C)c(=O)n2C,4.26%,–
CC(=O)c1c(C)[nH]c(C(=O)N2CCN(S(=O)(=O)c3ccc(F)c(F)c3)CC2)c1C,-26.5% [at 102 µM],–
O=C(Nc1nnc(C2=COCCO2)o1)c1ccc([N+](=O)[O-])s1,–,44.7 µM (active)

Compound,"activity, negative = inhibition",Potency
Clc1cccc(N=C2NN=C(c3ccc4c(c3)OCCO4)CS2)c1,–,14.1 µM (active)
Cc1ccc(OCc2n[nH]c(=S)n2-c2ccc(C)cc2)cc1,18.9% [at 102 µM],–
CCN1C(=O)[C@H]2[C@@H](c3ccc(SC4CCCCC4)c(OC)c3)N[C@@](Cc3ccccc3)(C(=O)OC)[C@H]2C1=O,20.9% [at 2.33 µM],–
Cc1cc2nc(SCCN3CCOCC3)[nH]c2cc1C,12.3%,–
CC(/C=C/c1ccco1)=N/NC(=O)C1COc2ccccc2O1 (stereo not drawn),–,56.2 µM (active)
CC(=O)Nc1nc(C)c(-c2csc(Nc3ccc(S(N)(=O)=O)cc3)n2)s1,-39% [at 102 µM],–
CCOC(=O)c1c(C)oc2ccc(OCC(=O)N(CC)CC)cc12,8.65%,–
Cc1ccc(Nc2nnc(-c3ccc(C)c(S(=O)(=O)N4CCCCC4)c3)c3ccccc23)cc1,12.6%,–
Cc1cccc(OCC(O)Cn2c(N3CCCCC3)nc3c2c(=O)[nH]c(=O)n3C)c1 (stereo not drawn),14.4% [at 102 µM],–
Cc1c(Cl)cccc1NC(=O)Cn1cc(C(=O)c2cccs2)c2ccccc21,5.79%,–
COc1ccc(Cl)cc1NC(=O)CN(C)C(=O)c1ccc2n[nH]nc2c1,15.9% [at 12.7 µM],–
CC(OC(=O)CCCOc1ccccc1)C(=O)Nc1ccc(Cl)cn1 (stereo not drawn),34.7% [at 102 µM],–
S=c1[nH]nc(-c2ccco2)n1/N=C/c1ccccc1,–,1.58 µM (active)
Cc1nc2ccc(C(=O)N/N=C/c3ccc(O)cc3)cc2[nH]1,–,79.4 µM (active)
CCC(C)CCN1CCN=C1N(C)C (stereo not drawn),2.04% [at 2.33 µM],–
COc1ccc(/C=C/C(=O)Nc2ccc3c(c2)OCCO3)cc1OC,-16.2%,–
N#C/C(=C/c1ccc(-c2ccccc2[N+](=O)[O-])o1)C(=O)NCCN1CCCCC1,16.8% [at 12.7 µM],–
Cc1nnc(SCC(=O)N2CCc3ccccc32)n1-c1ccccc1,-14.8%,–
Nc1ccc(C(=O)NCc2ccccc2)cc1,-1.36% [at 102 µM],–
COc1ccc([C@H]2CC(=O)C=C(/C=C/c3ccc(Cl)cc3)C2)cc1,9.28% [at 2.33 µM],–
COc1cc(OC)c(NC(=O)c2c3c(nn2C)-c2ccccc2SC3)cc1Cl,-9.51%,–
Cc1nn(Cc2ccccc2)c(C)c1C(=O)N1CCN(CC(=O)Nc2ccccc2Cl)CC1,-4.66%,–
COc1ccc(CCNC(=O)C(=O)NCC(c2ccco2)S(=O)(=O)c2cccs2)cc1OC (stereo not drawn),-0.762%,–
CC(C)NC(=O)C1CCC(Cn2c(=O)c3sccc3n(Cc3ccc(F)cc3)c2=O)CC1 (stereo not drawn),9.1%,–

Compound,"activity, negative = inhibition",Potency
CCOC(=O)N1CCc2c(sc3c2c(=O)n(Cc2ccccc2)c(=O)n3CC(=O)Nc2cccc(C)c2)C1,16.6%,–
CCNC(=O)N1CCCC(C(=O)c2ccc(-c3ccccc3)cc2)C1 (stereo not drawn),51.8% [at 102 µM],–
Cc1cc(NC(=O)C2CCC(CNS(=O)(=O)c3ccc(Br)s3)CC2)ccc1Br (stereo not drawn),-2.51%,–
CCc1nc(C)cn1S(=O)(=O)c1cc([N+](=O)[O-])ccc1Cl,-42.6% [at 102 µM],–
Cc1c(-c2nc(-c3ccc4c(c3)OCO4)no2)nnn1-c1ccc(Br)cc1F,6.85%,–
CCOc1ccccc1NC(=O)C1CCCN(S(=O)(=O)c2cn(C)cn2)C1 (stereo not drawn),11.6%,–
COc1ccc(Br)cc1C1CC(=O)Nc2c1c(C)nn2-c1nc(C)cc(C)n1 (stereo not drawn),-45.2%,–
O=[N+]([O-])c1cccc(S(=O)(=O)N2CCCCCC2)c1,-27.8%,–
CCOC(=O)N1CCN(C(=O)c2cn(C)c3ccc(S(=O)(=O)N4CCCC4)cc3c2=O)CC1,–,inactive
COc1ccc(CCNc2nc(-c3ccc(F)cc3)cc(C(F)(F)F)n2)cc1OC,24.8%,–
CCNC(=O)c1cc2n(n1)CCCN(Cc1ccc(C)cc1)C2=O,-1.49% [at 12.7 µM],–
Cc1ccc(CCNC(=O)C2CCN(c3nnc(-n4cccc4CNc4ccc(C)cc4)s3)CC2)cc1,-6.97%,–
Nc1ccc2c3c(cccc13)C(=O)NC2=O,29.3% [at 12.7 µM],–
O=C(CN1CCOCC1)Nc1ccccc1,41.4% [at 12.7 µM],–
Cc1ccc(CSCC(N)C(=O)O)cc1 (stereo not drawn),–,15.8 µM (active)
C=CCn1c(SCC(=O)NC)nnc1C12CC3CC(CC(C3)C1)C2,5.32% [at 102 µM],–
C#CCOCCOCCOCCNc1nc(N2CCN(C(=O)[C@H](CCCCN)n3cc(CCC(=O)O)nn3)CC2)nc(N2CCN(C(=O)[C@H](CCCCN)n3cc(CC(C)O)nn3)CC2)n1 (stereo partly drawn),-23.5% [at 2.33 µM],–
Cn1cccc1C(=O)NNC(=O)COc1ccc(Br)cc1,4.95% [at 0.501 µM],–
CC(=N\NC(=O)c1cc(Br)ccc1O)/C(=N/O)C(=O)Nc1ccccc1,1.77% [at 102 µM],–
O=C(COc1ccc(Cl)cc1)Nc1ccc2c(c1)OCO2,18.4% [at 102 µM],–
O=C(CCC1N=C2c3ccccc3N=C(SCc3ccccc3F)N2C1=O)NCCc1ccccc1 (stereo not drawn),-4.93%,–
COC(=O)c1cc(C(=O)NC(C)C2CC3CCC2C3)cc([N+](=O)[O-])c1 (stereo not drawn),-43.7% [at 102 µM],–
O=C(Cc1ccccc1)NNS(=O)(=O)c1ccc([N+](=O)[O-])cc1,-66.7%,–
Cc1cc(=O)[nH]c(SCC(=O)Nc2ccc(Br)cc2)n1,10.1% [at 12.7 µM],–

Compound,"activity, negative = inhibition",Potency
COc1cc(OC)c(N(C)C(=O)c2cc3c(=O)oc4ccccc4c3s2)cc1Cl,3.37%,–
CC1=C(C(=O)Nc2ccccc2Cl)C(c2cccs2)n2ncnc2N1 (stereo not drawn),0.0916%,–
O=C(NCc1ccccc1CN1CCCC1)C1CCN(S(=O)(=O)c2ccc(Cl)cc2)CC1,16%,–
O=C(C1CCN(Cc2ccc(Cl)cc2)CC1)N1CCN(Cc2ccc3c(c2)OCO3)CC1,–,8.91 µM (active)
CCOc1ccc(NC(=O)CC2C(=O)N(c3cccc(OC)c3)C(=O)N2C2CCCCC2)cc1 (stereo not drawn),-36.5%,–
COc1ccccc1Nc1c2c(nc3ccc(NC(=O)/C=C/c4cc(OC)c(OC)c(OC)c4)cc13)CCCC2,–,14.1 µM (active)
CCc1noc(C)c1C(=O)NNC(=O)c1ccc(F)cc1,4.99% [at 102 µM],–
CN(C)c1nc(NN)nc(Nc2ccc(F)cc2)n1,5.01% [at 102 µM],–
CCOc1ccccc1Nc1ccc2nonc2c1[N+](=O)[O-],-2.07% [at 102 µM],–
Cc1cc(/C=N/Nc2ccc([N+](=O)[O-])cn2)c(C)n1-c1cccc(C(=O)O)c1,–,15.8 µM (active)
Cc1cc2c(=O)n(CC(=O)NCC(=O)Nc3ccc(C(C)C)cc3)cnc2s1,12.3% [at 102 µM],–
Cc1ccc(Cl)cc1NC(=O)CSc1nccn1C,-2.21%,–
CCn1c(C(C)NC(=O)c2ccc(C)cc2)n[nH]c1=S (stereo not drawn),–,39.8 µM (active)
COC(=O)Cc1[nH]n(-c2nc3ccccc3s2)c(=O)c1C(C)=Nc1ccc(OC)cc1,–,2.82 µM (active)
C/C(=N\NC(=S)NC1CCCCC1)c1ccc(C)o1,–,50.1 µM (active)
COc1cc(C(=O)N2CCN(c3ccc(Nc4ccc(C)cc4)nn3)CC2)cc(OC)c1OC,0.11%,–
Cc1ccc(CN2C(=O)SC(Nc3ccccc3)C2=O)cc1 (stereo not drawn),1.21%,–
COc1ccc(CCNC(=O)CCCCn2c(=O)c3ccccc3n(Cc3ccccc3C)c2=O)cc1OC,-0.422%,–
CC(C)=C(NC(=O)c1ccco1)C(=O)NCCc1nc2ccccc2[nH]1,6.16% [at 2.33 µM],–
CCOC(=O)CN1C(=O)C(O)(CC(=O)c2ccccn2)c2ccccc21 (stereo not drawn),13.3% [at 102 µM],–
O=C(O)CN1c2cccc3cccc(c23)S1(=O)=O,–,44.7 µM (active)
